PubChem BioAssay AID504339 (National Center for Advancing Translational Sciences (NCATS), 2011)
About 17,000 (4.4%) of roughly 390,000 compounds were called active. Inconclusive results (about 8%) are left out. Calls come from the whole dose curve; as a rule, active = well fitted inhibition curve with a large enough effect; inconclusive = small, poorly fitted or top-dose-only effect; inactive = no such curve, though single readings can be large or run the other way. Shown is part of a subset that was picked to be rich in actives.

Molecular target: Lysine-specific demethylase 4A (Homo sapiens) (UniProt O75164)
Sequence (O75164 whole entry, looked up, the tested form may be a part): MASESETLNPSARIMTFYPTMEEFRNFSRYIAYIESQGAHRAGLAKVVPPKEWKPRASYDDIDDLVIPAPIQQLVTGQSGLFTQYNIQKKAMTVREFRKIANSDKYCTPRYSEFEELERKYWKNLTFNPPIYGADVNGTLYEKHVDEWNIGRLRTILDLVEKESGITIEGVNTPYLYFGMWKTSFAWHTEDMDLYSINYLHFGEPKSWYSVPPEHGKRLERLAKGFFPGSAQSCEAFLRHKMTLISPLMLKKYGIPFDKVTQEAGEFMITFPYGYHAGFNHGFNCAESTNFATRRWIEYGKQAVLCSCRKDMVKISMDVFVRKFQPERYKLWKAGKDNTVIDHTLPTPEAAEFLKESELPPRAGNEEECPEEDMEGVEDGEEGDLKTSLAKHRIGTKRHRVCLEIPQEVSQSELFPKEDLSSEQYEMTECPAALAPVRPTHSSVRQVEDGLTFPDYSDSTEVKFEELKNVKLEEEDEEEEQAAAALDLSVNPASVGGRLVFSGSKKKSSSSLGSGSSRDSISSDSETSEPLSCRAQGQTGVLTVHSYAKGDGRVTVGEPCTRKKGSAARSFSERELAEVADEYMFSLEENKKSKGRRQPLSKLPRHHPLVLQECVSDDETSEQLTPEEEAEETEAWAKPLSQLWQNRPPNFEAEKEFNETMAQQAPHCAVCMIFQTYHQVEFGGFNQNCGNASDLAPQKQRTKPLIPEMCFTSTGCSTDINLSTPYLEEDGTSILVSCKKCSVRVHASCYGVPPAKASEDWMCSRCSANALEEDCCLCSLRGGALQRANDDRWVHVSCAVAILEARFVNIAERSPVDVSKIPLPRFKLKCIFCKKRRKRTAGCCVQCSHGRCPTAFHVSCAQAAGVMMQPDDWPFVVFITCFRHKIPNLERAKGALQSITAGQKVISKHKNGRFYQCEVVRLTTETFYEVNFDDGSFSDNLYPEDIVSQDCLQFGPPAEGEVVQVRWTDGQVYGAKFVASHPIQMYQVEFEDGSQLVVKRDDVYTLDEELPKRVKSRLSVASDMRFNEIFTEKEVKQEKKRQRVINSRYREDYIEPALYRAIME
Assay: qHTS Assay for Inhibitors of JMJD2A-Tudor Domain; note: nearly all actives have a fitted effect of over 50% in size
Conditions: AlphaScreen JMJD2A-Tudor / H3K4me3 peptide binding; series mostly up to 114 µM; activity change, negative = inhibition: at the top concentration
% is set by controls: 0 for no effect and ±100 for the full control effect; potency is the fitted concentration of half-maximal effect.

| SMILES | Potency | activity change, negative = inhibition |
| --- | --- | --- |
| O=C(NC1CCCCC1)c1ccc2c(c1)N(Cc1ccc(Cl)cc1)C(=O)c1ccccc1S2=O (stereo not given) | – | -18.2% (inactive) |
| COc1cccc(N2CC(NC(=O)/C=C\c3ccccc3)CC2=O)c1 (stereo not given) | – | -14.9% (inactive) |
| C=CCn1c(-c2ccc3[nH]c(C)c(C)c3c2)n[nH]c1=S | 50.1 µM (active) | – |
| Oc1c(C=Nc2cccc3nsnc23)ccc2ccccc12 | 89.1 µM (active) | – |
| Cc1ccccc1CNC(=O)C1CCCN(S(=O)(=O)N(C)c2ccc(F)cc2)C1 (stereo not given) | – | 3.66% (inactive) |
| O=c1cc(CO)oc(CN2CCC(Cc3ccccc3)CC2)c1O | – | -4.12% (inactive) |
| COc1ccc(CN2CCNC(=O)C2CC(=O)N(C)Cc2ccccn2)cc1OC (stereo not given) | 14.1 µM (active) | – |
| COC(=O)c1ccc(NC(=O)CCc2c(C)nn(-c3ccc(N4CCCC4)nn3)c2C)cc1 | – | -28% (inactive) |
| O=C(c1cccnc1)N(Cc1ccccc1)C(=O)c1cccnc1 | – | -11% (inactive) |
| CCc1ccc(NC(=O)Cn2c(=O)n(CCC(=O)NCc3ccc4c(c3)OCO4)c(=O)c3ccccc32)cc1 | – | -9.21% (inactive) |
| CCCN1CCN(CCCNC(=O)c2cnn(-c3ccc(C)cc3)c2-n2cccc2)CC1 | – | -21.7% (inactive) |
| O=[N+]([O-])c1cc(-c2nc(-c3ccccc3)no2)ccc1NCc1ccco1 | – | -32.1% (inactive) |
| Oc1ccc(C2Nc3cccc4cccc(c34)N2)cc1 | 44.7 µM (active) | – |
| Cc1oc2c(C)c3oc(=O)c(CC(=O)N[C@@H](CC(C)C)C(=O)N[C@@H](Cc4ccccc4)C(=O)O)c(C)c3cc2c1C | 56.2 µM (active) | – |
| CCN(CC)c1ccc(/C=N/NC(=O)c2cnccn2)c(O)c1 | – | -20.4% (inactive) |
| CCc1cc(-c2n[nH]c(=S)n2CC(C)C)cs1 | 28.2 µM (active) | – |
| COc1cc(C2/C(=C(\O)c3ccc4c(c3)CC(C)O4)C(=O)C(=O)N2c2nnc(C)s2)cc(OC)c1OC (stereo not given) | 44.7 µM (active) | – |
| CC(=O)Nc1cc(C(=O)NCc2ccc(F)cc2)ccc1Sc1ccc(F)cc1 | – | -11.9% (inactive) |
| CC(C)NC(=O)c1nn(-c2ccccc2F)nc1CO | – | -10.1% (inactive) |
| COc1ccccc1N1CCN(/N=C\C(Br)=C\c2ccccc2)CC1 | 39.8 µM (active) | – |
| Cc1c(Cl)cccc1NC(=O)N1CCN(C(=O)c2nsc3ccccc23)CC1 | – | -0.649% (inactive) |
| CSc1ncccc1C(=O)Nc1ccc(C)cn1 | – | -6.9% (inactive) |
| O=C(OCc1cc(=O)n2nc(C3CC3)sc2n1)c1ccccc1Cl | – | -14% (inactive) |
| O=c1[nH]c(CSc2ncc(-c3ccc(F)cc3)n2Cc2ccco2)nc2ccccc12 | 35.5 µM (active) | – |
| COc1ccc2c(c1)c(N1CCCC1=O)c(C(=O)Nc1ccc(OC)c(Cl)c1)n2C | – | -28.3% (inactive) |
| CC(=O)N1CCCc2cc(S(=O)(=O)N3CCC(C(=O)NCc4ccc(C)cc4)CC3)ccc21 | – | -11.6% (inactive) |
| CC1=C(c2ccc(C)c(C)c2)S(=O)(=O)NC1=NCc1ccccc1Cl | – | -22.5% (inactive) |

| SMILES | Potency | activity change, negative = inhibition |
| --- | --- | --- |
| COc1ccc(-c2noc(CSc3nc4ccc(C)cc4[nH]3)n2)cc1 | – | -16% (inactive) |
| O=C(Cc1ccc(Cl)cc1)NC1CCS(=O)(=O)C1 (stereo not given) | – | -19.2% (inactive) |
| Brc1ccc(/C=N/N2CCN(C3c4ccccc4-c4ccccc43)CC2)s1 | – | -16.7% (inactive) |
| CCN(CC)CCNC(=O)CN1N=C(c2ccc(OC)cc2)CCC1=O | – | 4.49% (inactive) |
| COc1ccccc1Cn1c(CO)nc2ccccc21 | – | -17.6% (inactive) |
| O=S(=O)(Nc1cccc2cccnc12)c1cccc2cccnc12 | – | -32.2% (inactive) |
| COc1ccccc1CNC(=O)C(Cc1ccccc1)NS(=O)(=O)c1ccc2c(c1)oc(=O)n2C (stereo not given) | – | -15.5% (inactive) |
| CCOC(=O)c1c(NC(=O)CCl)sc(C(=O)N(CC)CC)c1C | – | -2.65% (inactive) |
| O=C(Cc1ccc(Cl)cc1)NCC(c1cccs1)S(=O)(=O)c1ccc(Cl)cc1 (stereo not given) | – | -13.3% (inactive) |
| Cc1cccc(C)c1NC(=O)CCCSc1nnc(-c2ccco2)n1-c1ccccc1 | – | -27.9% (inactive) |
| C/C=C(\C)C(=O)N1CC2(CC(c3cccc(NC(=O)CCCCC)c3)=NO2)C[C@@H]1C(N)=O (stereo not given in full) | – | -18.7% (inactive) |
| CC1Cc2cc(/C(O)=C3\C(=O)C(=O)N(CCN4CCOCC4)C3c3ccccc3F)ccc2O1 (stereo not given) | 39.8 µM (active) | – |
| CCCCS(=O)(=O)c1oc(-c2cccs2)nc1S(=O)(=O)c1ccccc1 | – | -4.51% (inactive) |
| Cn1c(=O)c2c(nc(SCC(=O)Nc3ccc(F)cc3)n2Cc2ccccc2)n(C)c1=O | – | 2.06% (inactive) |
| Cc1ccc(OC(=O)CSc2nnc(-c3cccs3)o2)cc1 | – | -19.9% (inactive) |
| CC1=C(C(=O)N2CCN(c3cccc(C(F)(F)F)c3)CC2)C2(CCCCC2)OC1=O | – | -3.37% (inactive) |
| Cc1ccc(-c2nn3c(=O)cc(CN4CCN(C(=O)Nc5cccc(C(F)(F)F)c5)CC4)nc3s2)cc1 | – | -8.77% (inactive) |
| O=C(NC1CC(=O)N(c2ccccc2)C1)c1ccco1 (stereo not given) | – | -14% (inactive) |
| CC(C)OCC(O)CN1CCN(C(c2ccccc2)c2ccccc2)CC1 (stereo not given) | – | -8.28% (inactive) |
| N=c1c2c3c(sc2ncn1CCCN1CCOCC1)CCCCC3 | – | -17.2% (inactive) |
| O=C(CSCc1cnn(-c2ccccc2)c1-n1cccc1)NCc1ccc(Cl)cc1 | – | -6.62% (inactive) |
| CCOC(=O)C1=C(CN2CCc3ccccc32)NC(=O)NC1c1cccc([N+](=O)[O-])c1 (stereo not given) | 44.7 µM (active) | – |
| Cn1c(=O)c2c(nc(Oc3ccc(C#N)cc3)n2Cc2ccc(Cl)cc2Cl)n(C)c1=O | – | -14.7% (inactive) |
| COc1ccc(NS(=O)(=O)c2cc3c4c(c2)CC(=O)N4CCC3)cc1Cl | – | -14% (inactive) |
| CCOc1ccccc1C(=O)Nc1ccc(S(=O)(=O)N2CCCCC2c2cccnc2)cc1 (stereo not given) | – | -15.2% (inactive) |
| Cc1nc2nc(NCc3cccc(Br)c3)[nH]n2c(=O)c1Cc1ccccc1 | – | -9.38% (inactive) |
| O=C(NCCCn1ccnc1)c1ccccc1F | – | -17.2% (inactive) |

| SMILES | Potency | activity change, negative = inhibition |
| --- | --- | --- |
| COc1ccc(Cn2c(C(=O)O)c(CNCCc3cccs3)c3ccc(OC)cc32)cc1 | – | -11% (inactive) |
| Cc1oc(-c2cccc(Cl)c2)[n+]([O-])c1C | 79.4 µM (active) | – |
| Cn1nnnc1Sc1ncnc2scc(-c3ccccc3[N+](=O)[O-])c12 | – | -17.8% (inactive) |
| Cn1nnc2c(N3CCN(c4ccccc4)CC3)ncnc21 | – | -9.42% (inactive) |
| CC(=O)N1CCN(CC(=O)Nc2ccc(C)c(F)c2)CC1 | 17.8 µM (active) | – |
| CN(C)c1ccc(C(CNS(=O)(=O)c2cc(F)ccc2F)N2CCOCC2)cc1 (stereo not given) | – | -27.5% (inactive) |
| COc1cc(/C=N/O)cc(Br)c1OS(=O)(=O)c1ccc(C)cc1 | – | -17.4% (inactive) |
| CCOc1ccccc1CNC(=O)Nc1cn(CC(C)C)c(=O)c2ccccc12 | – | -14.9% (inactive) |
| Fc1ccc(Nc2nc(SCc3ccccc3Cl)nc3ccccc23)cc1 | – | 8% (inactive) |
| COc1ccc(-c2nc(Cn3c(=O)cc(C)c4c(C)nn(-c5ccccc5)c43)c(C)o2)cc1OC | – | -13% (inactive) |
| CCCCN(C(=O)C1CCC1)c1c(N)n(Cc2ccccc2)c(=O)[nH]c1=O | – | -4.03% (inactive) |
| COC(=O)c1cc(NC(=O)CCS(=O)(=O)c2cc(Br)cc3c2N(C(=O)C2CC2)CC3)cc(C(=O)OC)c1 | – | -14.7% (inactive) |
| COc1cc(/C=C2\Oc3ccc(C#Cc4ccc(O)cc4)cc3C2=O)cc(OC)c1 | 89.1 µM (active) | – |
| COc1ccc(-c2nc(=N)sn2-c2ccccc2)cc1 | 5.62 µM (active) | – |
| Cc1c(C)n2c(SCC(=O)NC3CCCC3)nnc2[nH]c1=O | 14.1 µM (active) | – |
| Cc1ccc2ncc(C(=O)Nc3ccc(OC(F)(F)F)cc3)c(=O)n2c1 | – | -2.55% (inactive) |
| O=C(NCC(c1cccnc1)N1CCc2ccccc21)c1cccc(C(F)(F)F)c1 (stereo not given) | – | -7.89% (inactive) |
| COc1ccc(NC(=O)CN2CCCN(Cc3ccccc3)S2(=O)=O)cc1 | – | -17.2% (inactive) |
| COc1cccc(CNC(=O)Cc2csc3nc(-c4ccccc4)cn23)c1 | – | -22.7% (inactive) |
| CSc1ccc(CCNC(=O)c2cc(C)nc3c2c(C)nn3-c2cccc(F)c2)cc1 | – | 7.77% (inactive) |
| CCOC(=O)c1cc2c(=O)n3ccccc3nc2n(CCCOC)c1=NC(=O)C(C)Oc1ccccc1 (stereo not given) | – | -18.1% (inactive) |
| O=S(=O)(c1ccccc1)N1CCc2ccccc21 | – | 11.8% (inactive) |
| CCOc1ccccc1CNCc1c(C(=O)O)c(C)n(Cc2ccc(C)cc2)c1C | – | -13.4% (inactive) |
| CCOc1cccc(NC(=O)CSc2ncc(-c3ccc(Cl)cc3)[nH]2)c1 | – | -16.1% (inactive) |
| COc1ccccc1CN1CCN(C(c2ccccc2)c2ccccc2)CC1 | 50.1 µM (active) | – |
| CCc1cccc(C)c1NC(=O)COC(=O)CNC(=O)c1cccs1 | – | -15.8% (inactive) |
| COc1ccccc1OCCOc1ccc(/C=C2\C(=N)N3N=C(C)SC3=NC2=O)cc1 | – | -14.5% (inactive) |

| SMILES | Potency | activity change, negative = inhibition |
| --- | --- | --- |
| S=C(NCCCc1cnc[nH]1)NCCCN(Cc1ccc(Cl)c(Cl)c1)c1ccc(Br)cn1 | 44.7 µM (active) | – |
| O=C(NCc1ccccc1)c1cccc(NC(=O)N2CCSc3ncccc32)c1 | – | 5.17% (inactive) |
| C=CCOc1ccc(/C=C2/C(=O)ON=C2C)cc1OCC | – | -5.42% (inactive) |
| CCOC(=O)CSc1nnc(CNC(=O)c2cccs2)n1-c1cc(OC)ccc1OC | – | -5.76% (inactive) |
| Cc1cc(OCCN2CCCC2)cc(C(C)C)c1 | 5.01 µM (active) | – |
| O=C(c1cn2ccccc2n1)N1CCc2c([nH]c3ccccc23)C1c1ccccn1 (stereo not given) | – | -25.6% (inactive) |
| Cc1cc(C)cc(OCC(=O)Nc2nc(-c3ccc(F)cc3)ns2)c1 | – | -24.2% (inactive) |
| Cc1cccc(N=Nc2c(C)[nH]n(-c3ccccc3)c2=O)c1 | 11.2 µM (active) | – |
| CCn1c(SCC(=O)c2ccc(Cl)s2)nnc1-c1cccs1 | – | -16.4% (inactive) |
| Cc1ccc(C)n1-c1nnc(N2CCC(C(=O)NCc3ccccc3Cl)CC2)s1 | – | -13.1% (inactive) |
| COc1ccccc1CNCc1ccc(C(=O)O)s1 | – | -5.03% (inactive) |
| CCOC(=O)C1CCC(CN(Cc2ccc(OC)cc2)S(=O)(=O)c2ccc(F)c(C(=O)Nc3cc(C)ccc3C)c2)CC1 (stereo not given) | – | -18.3% (inactive) |
| CCc1nccn1S(=O)(=O)c1cc(Br)ccc1Br | – | -1.49% (inactive) |
| Clc1ccccc1-c1cc(COc2ccc3ccccc3c2)no1 | – | 186% (inactive) |
| Cc1cccc(NC(=O)COc2ccc(Br)cc2C)n1 | – | -4.13% (inactive) |
| O=C(Nc1ncccc1O)c1ccc(C(=O)c2ccccc2)cc1 | – | -15.8% (inactive) |
| CCCNC(=O)CCC(=O)N1Cc2ccccc2Oc2ncccc21 | – | -21% (inactive) |
| Cc1cc(C)n2nc(SCC(=O)NC(=O)NCc3ccco3)nc2n1 | 20 µM (active) | – |
| COC(=O)c1ccc(NCc2cc(O)ccc2O)cc1 | 5.62 µM (active) | – |
| CCc1cccc(OC2OC(CO)C(O)C(O)C2NC(C)=O)c1 (stereo not given) | – | -1.03% (inactive) |
| CCNC(=S)N1CCN(c2ncccn2)CC1 | – | -18.4% (inactive) |
| O=C(Nc1ccccc1Br)c1cc(CN2CCCC2)on1 | – | -12.3% (inactive) |
| C=CCOc1cccc(CNCc2cccnc2)c1 | – | -16.4% (inactive) |
| CC(=O)Nc1ccc(S(=O)(=O)N2CCN(C3CCCCCCC3)CC2)cc1 | – | -30.2% (inactive) |
